Results filed as inconclusive are left out. Active and inactive are the calls of the source. Calls come from the whole dose curve; as a rule, active = well fitted curve in the direction sought with a large enough effect; inconclusive = small, poorly fitted or top-dose-only effect, or another doubt; inactive = no such curve, though single readings can be large; an effect the other way counts as inactive or inconclusive.
Key:
[1] = BET inhibitor-based combinations targeting novel dependencies in MECOM-rearranged (r) AML: SET-2 cell line (AID 2202231); details: SET-2 AML cells viability, CellTiter-Glo luminescence, 48 h; viability: active compounds read low, concentration not given here; note: nearly all actives have a fitted effect of over 35% in size; note: potency is the fitted concentration of half-maximal effect;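 for viability: plate controls were DMSO treated cells for no effect and wells without cells for full effect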
Summary of the method: (§1)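 Readout: CellTiter-Glo luminescence. Exposure: 48 h, 11 concentrations, 500 cells/well. Metric: AUC and within-line Z-AUC after DMSO/empty-well normalization.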

[2] = BET inhibitor-based combinations targeting novel dependencies in MECOM-rearranged (r) AML: OCI-AML3 cell line (AID 2202232); details: Potency: OCI-AML3 viability; note: nearly all actives have a fitted effect of over 35% in size; note: potency is the fitted concentration of half-maximal effect
Summary of the method: as §1

[3] = BET inhibitor-based combinations targeting novel dependencies in MECOM-rearranged (r) AML: MV-4-11 cell line (AID 2202233); note: nearly all actives have a fitted effect of over 45% in size; note: potency is the fitted concentration of half-maximal effect
Summary of the method: (§2)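 Seeding density was 500 cells/well, and drug exposure lasted 48 hr under standard culture conditions. Read-out used CellTiter-Glo reagent with a 15 min room-temperature incubation before luminescence measurement; AUC and Z-AUC summarize the normalized responses.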

[4] = BET inhibitor-based combinations targeting novel dependencies in MECOM-rearranged (r) AML: HNT-34 cell line (AID 2202234); note: nearly all actives have a fitted effect of over 35% in size; note: potency is the fitted concentration of half-maximal effect
Summary of the method: as §2

[5] = BET inhibitor-based combinations targeting novel dependencies in MECOM-rearranged (r) AML: AML-191 cell line (AID 2202236; note: nearly all actives have a fitted effect of over 35% in size; note: potency is the fitted concentration of half-maximal effect)
Summary of the method: as §1

[6] = BET inhibitor-based combinations targeting novel dependencies in MECOM-rearranged (r) AML: AML-194 cell line (AID 2202237; note: nearly all actives have a fitted effect of over 40% in size; note: potency is the fitted concentration of half-maximal effect)
Summary of the method: as §1

[7] = BET inhibitor-based combinations targeting novel dependencies in MECOM-rearranged (r) AML: UCSD-AML1 cell line (AID 2202235); note: nearly all actives have a fitted effect of over 40% in size; note: potency is the fitted concentration of half-maximal effect
Summary of the method: as §2

[8] = biological target: Retinaldehyde dehydrogenase 3 (Homo sapiens) (UniProt P47895); test: qHTS for Inhibitors of the Aldehyde Dehydrogenase Family (ALDH1A3) Primary screen (AID 2061315);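 note: plate controls were DMSO vehicle for no effect and reference inhibitor for full effect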

C1CCC(C(CC2CCCCN2)C2CCCCC2)CC1 (centres undefined)
active: Potency [1] 11.8 µM | Potency [2] 6.61 µM | Potency [3] 8.33 µM | Potency [4] 7.42 µM | Potency [5] 9.34 µM | Potency [6] 7.42 µM

Nc1nc(Cl)nc2c1ncn2[C@H]1C[C@H](O)[C@@H](CO)O1
active: Potency [1] 0.263 µM | Potency [2] 0.0833 µM | Potency [3] 0.0934 µM | Potency [4] 0.0742 µM | Potency [7] 0.0295 µM | Potency [5] 0.0833 µM

NC(=O)Nc1sc(-c2ccc(F)cc2)cc1C(N)=O
active: Potency [1] 5.9 µM | Potency [3] 1.86 µM | Potency [4] 1.66 µM | Potency [7] 1.86 µM | Potency [5] 1.86 µM

CC(=O)NC1C(OC(C)(C)C2CCC3(C)C=C(C4CCC5C4(C)CC(O)C4OC(C(C)(C)O)CCC45C)CCC3O2)OC(CO)C(O)C1O (centres undefined)
inactive: Potency [8]

CCOC(=O)[C@@H](N)CCC(=O)N[C@@H](CSCc1ccccc1)C(=O)N[C@@H](C(=O)OCC)c1ccccc1
active: Potency [2] 10.5 µM | Potency [3] 18.6 µM | Potency [4] 26.3 µM | Potency [5] 16.6 µM

CC#CCn1c(N2CCC[C@@H](N)C2)nc2c1c(=O)n(Cc1nc(C)c3ccccc3n1)c(=O)n2C
inactive: Potency [2] | Potency [3] | Potency [4] | Potency [7] | Potency [6]

O=C(O)c1cc(=O)c2c(OCC(O)COc3cccc4oc(C(=O)O)cc(=O)c34)cccc2o1
inactive: viability [1] 114% | Potency [2] | Potency [5] | Potency [6]

Cc1ccc(NC(=O)c2ccc(CN3CCN(C)CC3)cc2)cc1Nc1nccc(-c2cccnc2)n1
inactive: Potency [7]

CN[C@@H](C)C(=O)N[C@H]1CCCC[C@H]2CC[C@@H](C(=O)N[C@@H](c3ccccc3)c3cn(CCCCc4ccc(CCCCn5cc([C@@H](NC(=O)[C@@H]6CC[C@@H]7CCCC[C@H](NC(=O)[C@H](C)NC)C(=O)N76)c6ccccc6)nn5)cc4)nn3)N2C1=O
inactive: Potency [4]
active: Potency [7] 0.0037 µM

Source: PubChem BioAssay (NCATS)
